CF NFkB block = inhibitors of PAF-induced NF-kB signaling, primary screen, cell-based, GFP fluorescence, uHTS; KKLEB NF-kB-GFP reporter, GFP fluorescence overnight; inhibition, % at 5 µM; 360,000 compounds, 0.86% hits; AID 588850, 2011;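 active = at least 50% inhibition at 5 µM, scaled per plate between neutral and stimulator controls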;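 also: PAF is a Pseudomonas aeruginosa culture filtrate used as stimulus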
TWEAK Fn14 block = inhibitors of TWEAK-Fn14 signaling, primary screen, luciferase reporter cells, uHTS | AID 1159606, 2016 | TWEAK-stimulated Fn14 reporter cells, luciferase luminescence, 8 h | inhibition, % at 10 µM | 360,000 compounds, 2% hits; in the data active = inhibition above about 50%
KKLEB cytotox = cytotoxicity in KKLEB CF airway cells, primary screen, cytotoxicity control for CF NF-kB inhibitor project, cell-based, uHTS, fluorescence assay plates; AID 602141, 2011; activity change (cytotoxicity), % at 5 µM; KKLEB CF airway cells viability, ATPlite luminescence, overnight; stronger effect = lower value; cells stimulated with P. aeruginosa culture filtrate; 360,000 compounds, 0.36% hits;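 active = corrected activity change at or below -50% at 5 µM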
Peg3 promoter = Peg3 promoter-driven luciferase inhibitors, primary screen, cell-based, HeLa, luciferase luminescence | 360,000 compounds, 1.7% hits | AID 588405, 2011 | HeLa PEG-Prom luciferase reporter, overnight | inhibition, % at 20 µM;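 active = inhibition of at least 50% at 20 µM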
HIF-2a block = HIF-2a reporter inhibitors, primary screen, luminescence, 786-0 RCC cells | 786-0 RCC cells HIF-2a reporter, luciferase luminescence, overnight | inhibition, % at 18.8 µM | AID 624352, 2012 | 360,000 compounds, 0.72% hits;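 active = inhibition of the luminescence signal of 40% or more relative to plate controls, in a single-dose primary screen at 18.75 µM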
TROY signal inh = inhibitors of TROY-driven NF-kB signaling, primary screen, Q293 LMP1-TROYcd cells, NF-kB luciferase, uHTS; Q293 LMP1-TROYcd NF-kB luciferase reporter, 4 h; inhibition, % at 10 µM; 360,000 compounds, 0.98% hits;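 active = compounds whose plate-normalised and pattern-corrected inhibition of the luciferase reporter signal at the single screening dose is 50% or more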
A number is an active result; . = inactive; / = no result shown; ! = not confirmed by another sample. Sampled rows, rich in hits. Any-hit rate of the full collection: about 4%.

SMILES | CF NFkB block | TWEAK Fn14 block | KKLEB cytotox | Peg3 promoter | HIF-2a block | TROY signal inh
CCc1ccc(C2=NN(c3ccc(S(N)(=O)=O)cc3)C(c3ccc(F)cc3)C2)cc1 (stereo not given) | . | . | . | 67.0 | . | .
COc1ccc(-c2ccc(C(=O)NCc3ccc(N(C)C)cc3)c3occc23)c(C)c1 | . | . | . | . | . | .
CN(C)c1ccc2nc3ccc(=O)cc-3sc2c1 | 52 | . | . | . | . | .
c1ccc(N2CCN(c3nc4cc5c(cc4s3)OCO5)CC2)cc1 | . | . | . | . | . | .
O=C(Nc1ccc(Br)cc1)c1ccc(F)c(S(=O)(=O)NCc2cccs2)c1 | . | 57.6 | . | . | . | .
Oc1c(CN2CCCCC2)cc(COCc2ccccc2)c2cccnc12 | . | . | . | 76 | . | .
C[C@H](CO)N1C[C@H](C)[C@@H](CN(C)Cc2cccnc2)Oc2ncc(-c3cccc(C#N)c3)cc2C1=O | . | . | . | . | . | .
O=C(COC(=O)c1ccccc1NCCO)NCC1CCCCC1 | . | 50 | . | . | . | .
Cc1csc(N/N=C/c2ccccn2)n1 | . | 72.2 | . | . | . | .
CN(C)c1ccc(/C=C/c2ccc3ccccc3[n+]2C)cc1 | . | 64 | . | . | . | 63
COc1ccc2nc3oc(C(=O)NC4CCN(Cc5ccccc5)CC4)cc3cc2c1 | . | 53.5 | . | . | . | .
CCC(=O)N(C1=C(NC)C(=O)c2ccccc2C1=O)C(C)C | . | 61.0 | . | . | . | .
C=CCn1cc(/C=N/Nc2nc3ccccc3[nH]2)c2ccccc21 | . | 53.0 | . | . | . | .
COC(=O)[C@@]1(C)[C@H]2C(=O)N(Cc3ccccc3)C(=O)[C@H]2[C@H]2CN=C(SCc3ccc(C#N)cc3)N21 | . | . | . | . | . | .
O=C(Nc1ccc(N2CCOCC2)cc1N1CCOCC1)c1cccc([N+](=O)[O-])c1 | . | . | . | . | . | .
O=C(N[C@@H]1C/C=C\C[C@H](CC(=O)N(CCO)Cc2ccccc2)C(=O)NC[C@@H](c2ccccc2)OC1=O)OCC1c2ccccc2-c2ccccc21 | . | . | . | . | . | .
O=C(CNC(=O)/C(=C\c1ccccc1)NC(=O)c1ccc(Br)cc1)OCc1ccccc1 | . | 73.0 | . | . | . | /
COc1cccc(NC(=O)c2ccc(-c3ccc([N+](=O)[O-])cc3)o2)c1 | . | . | . | . | . | .
O=C1N=C(N2CCCCC2)S/C1=C\c1ccncc1 | . | . | . | . | . | .
CC[C@]12c3[nH]c4cc(CCC(=O)N(C)C)ccc4c3CCN1C(=O)[C@@H](CC(=O)NCC13CC4CC(CC(C4)C1)C3)C[C@@H]2C(=O)N1CCN(C(=O)c2ccco2)CC1 | . | 96 | . | . | . | .
CC(C)(C)C(=O)N1CCc2cc(-c3csc(N)n3)ccc21 | . | 67 | . | . | . | .
O=c1cc(-c2ccncc2)oc2c1ccc1ccccc12 | . | . | . | 80 | . | .
CCc1ccc(/C=C2\SC(=S)N(CCC(=O)N3CCN(C)CC3)C2=O)cc1 | . | . | . | . | . | .
Cc1ccc(NC(=O)C2Cc3ccccc3CN2C(=O)c2ccco2)cc1S(=O)(=O)N(C)C (stereo not given) | . | . | . | . | . | 72
c1ccc2c(c1)[nH]c1c(N3CCC4(CC3)OCCO4)ncnc12 | . | . | . | . | . | .
SMILES | CF NFkB block | TWEAK Fn14 block | KKLEB cytotox | Peg3 promoter | HIF-2a block | TROY signal inh
CC(=O)Nc1ccccc1-c1nnn(CC(=O)Nc2ccc3c(c2)OCCO3)n1 | . | . | . | . | . | .
O=Cc1c(NCCN2CCCC2)c2ccccc2[nH]c1=O | . | . | . | . | . | .
C=CC(=O)Nc1cccc(Nc2nc(N[C@H]3CC[C@H](N(C)C)CC3)nc3c2ncn3C(C)C)c1 | 85 | 99 | -70 | 102 | 71 | 77
[O-][n+]1ccccc1/C=C/c1ccccc1 | . | . | . | . | . | .
O=C(c1ccc(-c2ccc([N+](=O)[O-])cc2)o1)N1CCCCCCC1 | . | . | . | 105 | . | .
[O-][n+]1c(/C=C/c2ccccc2)ccc2ccccc21 | . | 66 | . | . | . | .
N#Cc1c(N)n(CCOC(=O)c2cccc(Br)c2)c2nc3ccccc3nc12 | . | . | . | . | . | 69
CCCCOCCCNC(=O)C[C@@H]1C[C@@]2(C(=O)OCC)CCCC=C2N(Cc2ccc3c(c2)OCO3)C1=O | / | . | / | / | . | .
Cc1c(O)cccc1C(=O)N[C@@H](CSc1ccccc1)[C@H](O)CN1C[C@H]2CCCC[C@H]2C[C@H]1C(=O)NC(C)(C)C | . | . | . | 76.9! | . | .
CCOC(=O)c1sc2nc3c(cc2c1N)COC(C(C)C)C3 (stereo not given) | . | 85 | . | . | . | 66
Cc1nc2c(C)c(C)c(C)c(C)c2nc1C | . | . | . | . | . | .
OC(CSc1ccccc1Cl)CN1CCN(c2ccccc2F)CC1 (stereo not given) | . | . | . | . | . | 63
CCC[C@H]1CN(c2ccc(OC)cc2)C(=O)[C@@H]1CC(=O)NC | . | . | . | . | . | .
Cc1cccc(OCCN2C(=O)C(=O)c3cc(C)ccc32)c1 | 54 | . | . | . | . | .
O=C(Nc1ccc2c(c1)OCCO2)C(c1ccnc2ccccc12)N1CCN(c2ccc(F)cc2)CC1 (stereo not given) | . | . | . | . | . | .
O=C(O)CCC(=O)N1N=C(c2ccc(Br)cc2)CC1c1cccc(Br)c1 (stereo not given) | . | . | . | . | . | .
COc1cccc(C(=O)Nc2cccc(-c3nnc(-c4ccco4)o3)c2)c1 | . | . | . | 94 | . | .
CN(C)C(=O)CCc1ccc2c3c([nH]c2c1)[C@]1(CCC2CCCC2)[C@@H](C(=O)N2CCOCC2)C[C@H](CC(=O)NCc2cccc(C(F)(F)F)c2)C(=O)N1CC3 | . | . | . | . | . | .
O=C(NC(c1ccccc1)c1ccsc1)C1CCN(CCOc2ccc(Cl)cc2Cl)CC1 (stereo not given) | . | . | . | 54 | . | .
C/C(=N\NC(=O)C(c1ccccc1)c1ccccc1)c1ccccn1 | . | 56.7 | . | 97.4 | . | .
Cc1ccc2nc(Cl)c(C3CC(c4ccco4)=NN3S(C)(=O)=O)cc2c1 (stereo not given) | . | . | . | . | . | .
COc1ccc(Cn2cc3c(-c4ccc(F)cc4)nnc-3c3cc(OC)c(OC)cc32)cc1 | . | . | . | 101 | . | .
COc1ccc(Cl)cc1NC(=O)CN(C)C(=O)c1ccc(-n2cncn2)cc1 | . | . | . | . | . | .
CC(=O)NS(=O)(=O)c1ccc(NC(=O)[C@@H]2CCCN2S(=O)(=O)c2ccc(Cl)cc2)cc1 | . | . | . | . | . | .
Cc1ccc(/C=C/C(=O)c2cc(Br)ccc2OC(=O)c2ccco2)cc1 | . | . | . | . | . | .

Screens (PubChem BioAssay)
